Source: PubChem BioAssay (Tox21)
Unmarked numbers belong to inactive results. Results filed as inconclusive are left out. A call without a number means that no potency is given here. The source made the active and inactive calls. The call rests on the fitted dose curve; in most records, active means well fitted curve in the direction sought with a large enough effect in the repeat runs; inconclusive means weak or mixed curves; inactive means no such curve, though single readings can be large; an effect the other way counts as inactive or inconclusive.

experiment: qHTS assay to identify small molecule HDAC inhibitors (AID 1259364); details: HCT-116 HDAC-Glo I/II luminescence, 2 h; series mostly up to 92.4 µM; further: potency means the concentration at half of the fitted maximal effect;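 further: wild-type HCT-116 cells with endogenous class I/II HDAC activity; nearly all actives have a fitted effect of over 45% in size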; on activity change, negative = inhibition: top concentration of the series differs between compounds
Summary of the method: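 HCT-116 (wild type), 1,500 cells/well, overnight; compound 2 hr 37C 5% CO2; HDAC-Glo I/II reagent 30 min RT; luminescence readout.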

Row | Structure (SMILES) | Potency | activity change, negative = inhibition
1 | CC(=O)NC(=O)c1ccccc1O | inactive | –
2 | O=C1NC(=O)C2CC=CCC12 (centres undefined) | inactive | –
3 | CC1=NN(c2cccc(S(=O)(=O)O)c2)C(=O)C1 | inactive | –
4 | CCCc1nn(C)c2c(=O)[nH]c(-c3cc(S(=O)(=O)N4CCN(C)CC4)ccc3OCC)nc12 | inactive | –
5 | CN(C)C(=O)Oc1ccc[n+](C)c1 | inactive | –
6 | C=CC(C)(CCC=C(C)C)OC(=O)CC (centres undefined) | inactive | –
7 | C[N+]12CCC(CC1)C(OC(=O)C(O)(c1ccccc1)c1ccccc1)C2 (centres undefined) | inactive | –
8 | CC1=CCC(O)(C(C)C)CC1 (centres undefined) | inactive | –
9 | Cc1onc(-c2c(Cl)cccc2Cl)c1C(=O)Cl | inactive | –
10 | CCCC(=O)O[C@]1(C(=O)CC)CC[C@H]2[C@@H]3CCC4=CC(=O)CC[C@]4(C)[C@H]3[C@@H](O)C[C@@]21C | inactive | –
11 | NCCCC[C@H](N[C@@H](CCc1ccccc1)C(=O)O)C(=O)N1CCC[C@H]1C(=O)O | inactive | –
12 | CC(=O)O[C@@]12CO[C@@H]1C[C@H](O)[C@@]1(C)C(=O)[C@H](O)C3=C(C)[C@@H](OC(=O)[C@H](O)[C@@H](NC(=O)OC(C)(C)C)c4ccccc4)C[C@@](O)([C@@H](OC(=O)c4ccccc4)[C@H]21)C3(C)C | inactive | –
13 | COC(=O)C1=C(C)NC(C)=C(C(=O)OC(C)C)C1c1cccc2nonc12 (centres undefined) | inactive | –
14 | CC(C)CC(C)(N)C#N (centres undefined) | inactive | –
15 | CCCCCCCCN1CCCC1=O | inactive | –
16 | Nc1ccn([C@@H]2O[C@H](CO)[C@@H](O)C2(F)F)c(=O)n1 | inactive | –
17 | NC(=O)N1c2ccccc2CC(=O)c2ccccc21 | inactive | –
18 | CCCCOCCOC(=O)COc1cc(Cl)c(Cl)cc1Cl | inactive | –

Row | Structure (SMILES) | Potency | activity change, negative = inhibition
19 | COc1cc2c(cc1OC)-c1cc3ccc(OC)c(OC)c3c[n+]1CC2 | inactive | –
20 | CCOCC(C)O (centres undefined) | inactive | –
21 | CC(COc1ccccc1)NN (centres undefined) | inactive | –
22 | CCCCCCCCCCOc1cc2c(=O)c(C(=O)OCC)c[nH]c2cc1OCC | – | 0.14% [at 8.39 µM]
23 | C[N+]1(C)[C@@H]2CC(OC(=O)[C@H](CO)c3ccccc3)C[C@H]1[C@@H]1O[C@@H]12 (some centres undefined) | inactive | –
24 | COC(=O)Nc1ccc(Cl)c(Cl)c1 | inactive | –
25 | CC(C)c1ccc2ncccc2c1 | inactive | –
26 | CC(=O)Nc1ccc(OCC(O)CNC(C)C)cc1 (centres undefined) | inactive | –
27 | CCCCCC(=O)OCCc1ccccc1 | inactive | –
28 | C=CCCCCCCCCC(=O)OCC | inactive | –
29 | CN1CC(=O)N/C1=N/C(=O)Nc1cccc(Cl)c1 | 4.22 µM (active) | –
30 | Cc1nc2ccc(CN(C)c3ccc(C(=O)N[C@@H](CCC(=O)O)C(=O)O)s3)cc2c(=O)[nH]1 | inactive | –
31 | O=S(=O)(O)c1cc(O)c(O)c(S(=O)(=O)O)c1 | inactive | –
32 | CCCCc1nc(Cl)c(CO)n1Cc1ccc(-c2ccccc2-c2nn[nH]n2)cc1 | inactive | –
33 | CCOC(=O)CCC(=O)OCC | inactive | –
34 | CC(C)(C#N)Nc1nc(Cl)nc(NC2CC2)n1 | inactive | –
35 | O=[N+]([O-])c1ccc(/C=N\O)o1 | inactive | –
36 | CCCOC(=O)CC | inactive | –

experiment: qHTS assay to identify small molecule HDAC inhibitors - cell viability counter screen (AID 1259365); details: HCT-116 viability, CellTiter-Glo ATP luminescence, 2 h; series mostly up to 92.4 µM; further: nearly all actives have a fitted effect of over 50% in size
Summary of the method: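 CellTiter-Glo luminescence (30 min, room temperature) reported viability after a 2 h compound exposure at 37 C. Cells: wild-type HCT-116, 1,500 per well, seeded the night before.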

Row | Structure (SMILES) | outcome | activity change, negative = cytotoxicity
37 | CC(=O)NC(=O)c1ccccc1O | inactive | –
38 | O=C1NC(=O)C2CC=CCC12 (centres undefined) | inactive | –
39 | CC1=NN(c2cccc(S(=O)(=O)O)c2)C(=O)C1 | inactive | –
40 | CCCc1nn(C)c2c(=O)[nH]c(-c3cc(S(=O)(=O)N4CCN(C)CC4)ccc3OCC)nc12 | inactive | –
41 | CN(C)C(=O)Oc1ccc[n+](C)c1 | inactive | –
42 | C=CC(C)(CCC=C(C)C)OC(=O)CC (centres undefined) | inactive | –
43 | C[N+]12CCC(CC1)C(OC(=O)C(O)(c1ccccc1)c1ccccc1)C2 (centres undefined) | inactive | –
44 | CC1=CCC(O)(C(C)C)CC1 (centres undefined) | inactive | –
45 | c1coc(CNc2ncnc3nc[nH]c23)c1 | inactive | –
46 | Cc1onc(-c2c(Cl)cccc2Cl)c1C(=O)Cl | inactive | –
47 | CCCC(=O)O[C@]1(C(=O)CC)CC[C@H]2[C@@H]3CCC4=CC(=O)CC[C@]4(C)[C@H]3[C@@H](O)C[C@@]21C | inactive | –
48 | NCCCC[C@H](N[C@@H](CCc1ccccc1)C(=O)O)C(=O)N1CCC[C@H]1C(=O)O | inactive | –
49 | CC(=O)O[C@@]12CO[C@@H]1C[C@H](O)[C@@]1(C)C(=O)[C@H](O)C3=C(C)[C@@H](OC(=O)[C@H](O)[C@@H](NC(=O)OC(C)(C)C)c4ccccc4)C[C@@](O)([C@@H](OC(=O)c4ccccc4)[C@H]21)C3(C)C | inactive | –
50 | COC(=O)C1=C(C)NC(C)=C(C(=O)OC(C)C)C1c1cccc2nonc12 (centres undefined) | inactive | –
51 | CC(C)CC(C)(N)C#N (centres undefined) | inactive | –
52 | CCCCCCCCN1CCCC1=O | inactive | –
53 | Nc1ccn([C@@H]2O[C@H](CO)[C@@H](O)C2(F)F)c(=O)n1 | inactive | –
54 | NC(=O)N1c2ccccc2CC(=O)c2ccccc21 | inactive | –
55 | CCCCOCCOC(=O)COc1cc(Cl)c(Cl)cc1Cl | inactive | –

Row | Structure (SMILES) | outcome | activity change, negative = cytotoxicity
56 | COc1cc2c(cc1OC)-c1cc3ccc(OC)c(OC)c3c[n+]1CC2 | inactive | –
57 | CCOCC(C)O (centres undefined) | inactive | –
58 | CC(C)COC(=O)c1ccc(N)cc1 | inactive | –
59 | CC(COc1ccccc1)NN (centres undefined) | inactive | –
60 | CCCCCCCCCCOc1cc2c(=O)c(C(=O)OCC)c[nH]c2cc1OCC | – | 9.44% [at 8.39 µM]
61 | C[N+]1(C)[C@@H]2CC(OC(=O)[C@H](CO)c3ccccc3)C[C@H]1[C@@H]1O[C@@H]12 (some centres undefined) | inactive | –
62 | COC(=O)Nc1ccc(Cl)c(Cl)c1 | inactive | –
63 | CC(C)c1ccc2ncccc2c1 | inactive | –
64 | CC(=O)Nc1ccc(OCC(O)CNC(C)C)cc1 (centres undefined) | inactive | –
65 | CCCCCC(=O)OCCc1ccccc1 | inactive | –
66 | C=CCCCCCCCCC(=O)OCC | inactive | –
67 | CN1CC(=O)N/C1=N/C(=O)Nc1cccc(Cl)c1 | inactive | –
68 | Cc1nc2ccc(CN(C)c3ccc(C(=O)N[C@@H](CCC(=O)O)C(=O)O)s3)cc2c(=O)[nH]1 | inactive | –
69 | O=S(=O)(O)c1cc(O)c(O)c(S(=O)(=O)O)c1 | inactive | –
70 | CCCCc1nc(Cl)c(CO)n1Cc1ccc(-c2ccccc2-c2nn[nH]n2)cc1 | inactive | –
71 | CCOC(=O)CCC(=O)OCC | inactive | –
72 | CC(C)(C#N)Nc1nc(Cl)nc(NC2CC2)n1 | inactive | –
73 | O=[N+]([O-])c1ccc(/C=N\O)o1 | inactive | –
74 | CCCOC(=O)CC | inactive | –
